Pf growth 96h: P. falciparum growth inhibition at 96 hours. actives 6.9% (n = 320,000). Potency, µM (doses to about 28.7 µM), without a hit: at the top dose activity change, negative = inhibition, most hits filed as inhibitors. P. falciparum luciferase reporter growth, 96 h; note: potency is the fitted concentration of half-maximal effect; % is set by controls: 0 for no effect and ±100 for the full control effect
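Two-generation exposure (96 h) targets delayed-death phenotype. Reporter parasites carrying integrated firefly luciferase, in red cells at 2% hematocrit and 0.05% parasitemia final, kept at 37 C, 5% CO2; luminescence loss indicates inhibition.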
CHX counter: affects cycloheximide protein synthesis inhibition readout, counter-screen. cell reporter, cycloheximide protein synthesis inhibition counterscreen. max response, %. actives 12% (n = 300,000). AID 2314; in the data active = max response mostly above about 13%, no sharp cut-off; inactive = mostly below about 14%; note: read at 38.3 µM for the half of the compounds with a filed dose; 0% is about no effect
SARS PLpro yeast: blocks SARS-CoV papain-like protease in a yeast assay; AID 485353; S. cerevisiae expressing SARS-CoV PLpro, growth rescue; actives 0.19% (n = 330,000); Potency, µM (doses to about 32.9 µM), without a hit: top-dose activity, positive = growth rescue, most hits filed as activators; calls by dose curve; note: potency is the fitted concentration of half-maximal effect; 0% is about no effect; nearly all actives have a fitted effect of over 55% in size
AMA1-RON2 inh: AMA1-RON2 (P. falciparum) interaction inhibition; AlphaScreen AMA1-biotinylated RON2 peptide binding; actives 0.2% (n = 360,000); Potency, µM (series often up to 58.2 µM), for the others: at the highest dose activity change, negative = inhibition, usual class: inhibitors; AID 720542;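 note: potency is the fitted concentration of half-maximal effect; 0% = vehicle wells and -100% = peptide control; nearly all actives have a fitted effect of over 45% in size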
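AMA1 (3D7) with his tag at 25 nM final met compounds first, then biotinylated RON2 peptide at 25 nM; detection used donor plus acceptor beads, 10 µg/mL apiece, read by AlphaScreen after 30 min at room temperature.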
Shiga toxin inh: Shiga toxin inhibition; Vero cells, Shiga toxin protein synthesis inhibition reporter; inhibition, % at 38.7 µM; actives 9.2% (n = 290,000); AID 2315; in the data active = inhibition mostly above about 28%, no sharp cut-off; inactive = mostly below about 43%; note: 0% is about no effect
Pf growth 48h: P. falciparum growth inhibition at 48 hours (one generation). P. falciparum luciferase growth in erythrocytes, 48 h. Potency, µM (top dose mostly 28.7 µM), inactives show at the top dose activity change, negative = inhibition, usual class: inhibitors. actives 5.9% (n = 310,000). AID 504832; note: potency is the fitted concentration of half-maximal effect; % is set by controls: 0 for no effect and ±100 for the full control effect
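Luciferase-expressing P. falciparum in infected erythrocytes (2% hematocrit, 0.1% parasitemia final) in RPMI 1640/0.5% Albumax were exposed to compound for 48 hours at 37 C, 5% CO2; growth read as luminescence.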
* marks the source's active call; other numbers are inactive results; ? = inconclusive; · = no result shown; [ ] = dose if it differs, or a comment. A selection: hits, their analogues and other compounds. The true share with any hit is near 19%. Unless noted, calls come from the whole dose curve; as a rule, active = well fitted curve in the direction sought with a large enough effect; inconclusive = small, poorly fitted or top-dose-only effect, or another doubt; inactive = no such curve, though single readings can be large; an effect the other way counts as inactive or inconclusive.

SMILES | Pf growth 96h | CHX counter | SARS PLpro yeast | AMA1-RON2 inh | Shiga toxin inh | Pf growth 48h
O=C1[C@H]2[C@H](C=CC[C@H]2C(=O)N2CCN(c3ccccc3)CC2)CCN1Cc1ccc(Cl)c(Cl)c1 | · | · | · | -4.8% | · | ·
COc1ccc2oc(C(=O)OCC(=O)Nc3ccc(C)c(S(=O)(=O)N4CCOCC4)c3)c(C)c2c1 | · | · | · | -1.5% | · | ·
COc1ccc(C(C(=O)NC(C)(C)C)N(C(=O)CCC(=O)Nc2cc(C)on2)c2ccc(C)c(C)c2)cc1 (stereo not drawn) | 17.3% | -3.5 | -0.6% | 4.4% | -11.4 | ?
O=CN1CCN(C(=O)c2cc3cc(Cl)ccc3[nH]2)CC1 | 0.0% | -0.8 | 0.5% | 7.5% | · | -10.7%
CCC(CO)(C(=O)OC1CC2CCC(C1)N2C)c1ccccc1 (stereo not drawn) | 11.7µM* | -1.4 | 5.5% | 0.0% | 8.5 | -19.6%
CCN(CC)CCCN1C(=O)c2oc3ccccc3c(=O)c2C1c1cccs1 (stereo not drawn) | · | 18.6 | -4.5% | · | -3.6 | 10.2%
CCSc1nnc(N2C(=O)c3ccc(C(=O)c4ccc(C(=O)O)cc4)cc3C2=O)s1 | 10.4µM* | 1.6 | -0.6% | -2.8% | -7.4 | 9.5%
CC(=O)Nc1ccccc1C(=O)OCc1cccc(F)c1 | 13.0% | 25.8* | -0.7% | -1.0% | 42.0 | 40.6%
COCCCNC(=S)NNC(=O)c1csc2ccccc12 | 4.9% | -2.9 | -17.6% | 37.0% | -9.5 | 41.5%
CCC(CC)NC(=O)c1cc2c(C)nn(Cc3ccccc3Cl)c2s1 | · | -4.1 | -2.6% | 28.6% | -4.2 | 13.1µM*
COc1ccc2cc(/C=C/C(=O)N3CCN(CC(=O)N4CCCCCC4)CC3)ccc2c1 | ? | 36.9* | 0.2% | 7.1% | 44.1* | 6.57µM*
Cc1nn(Cc2ccccc2Cl)c2sc(C(=O)Nc3ccccc3N3CCOCC3)cc12 | ? | -4.6 | -4.0% | 0.0% | -19.5 | ?
Cc1ccc(C)c(CSc2ncccc2C(=O)O)c1 | 7.38µM* | -5.4 | ? | -7.9% | -3.8 | 9.9%
COc1ccccc1N1CCN(C(=O)CCCCCn2c(=O)[nH]c3ccsc3c2=O)CC1 | 0.0% | 0.9 | -2.3% | 4.9% | -8.5 | 13.1µM*
COC(=O)N/N=C/c1cn(CCOc2ccccc2)c2ccccc12 | 0.8% | 45.6* | -6.0% | ? | 78.2* | 0.6%
Cc1ccc2nc(Cc3ccc(N)cc3)[nH]c2c1 | 98.6% | 19.7* | -11.6% | ? | 75.3* | 30.3%
COc1cc2c3nnc(-c4ccc(F)cc4)c-3cn(Cc3ccc(F)cc3)c2cc1OC | ? | 11.5 | 0.2% | -28.7% | 22.1 | ·
CCNC(=O)NC(=O)C(C)Sc1nc2ccccc2c(=O)n1-c1cccnc1 (stereo not drawn) | 0.928µM* | -2.9 | -3.8% | 5.0% | -2.4 | 1.04µM*
CC1=CC(C)(C(Cl)(Cl)Cl)C(C)=CC1=NO (stereo not drawn) | · | · | · | 4.1% | · | ·
COc1ccc(C2c3c(ccc4ccccc34)Oc3ncn4nc(Cc5ccc(OC)c(OC)c5)nc4c32)cc1 (stereo not drawn) | ? | -8.0 | -29.6% | · | -13.1 | ?
CCOC(=O)c1cc(C#N)c(N2CCN(C(=O)c3ccccc3)CC2)nc1C(F)(F)F | 10.4µM* | -1.6 | 1.5% | 0.0% | -14.9 | ?
CCSc1ccc2cc(OC)ccc2[n+]1CC | ? | 8.0 | -0.3% | -0.1% | 24.6 | 0.738µM*
COC(=O)C1=C(c2ccc(-c3ccccc3)c(F)c2)C[C@@H]2CC[C@H]1N2C(=O)NCC1CC1 | ? | · | -2.9% | 10.0% | · | 4.65µM*
O=[N+]([O-])c1cccc(C=NNc2ccccc2)c1 | · | · | · | -3.7% | · | ·
CCOC(=O)CSc1nnc(NC(=O)c2ccco2)s1 | -12.6% | -3.8 | 16.0% | -1.6% | -2.1 | ?
CC(C)n1ncc2c(C(=O)NCCc3ccc(S(N)(=O)=O)cc3)cc(C3CC3)nc21 | ? | · | -6.3% | -4.2% | · | -7.3%
Cc1sc(NC(=O)c2cccs2)c(C(N)=O)c1C | 17.1% | 40.4* | -13.8% | -1.1% | 62.5 | 123.8%
CC(=O)N1CCc2c(sc(NC(=O)CS(=O)(=O)c3ccc(F)cc3)c2C#N)C1 | ? | · | 0.4% | 22.3% | · | -12.8%
